In the supplement of paper PMC7411640:
Counter-ions that a name gives are not always drawn.

Test system: MDA-MB-468
Experiment: phospho-S6 immunofluorescence (DAPI-normalised), per-plate z-score; higher = higher phospho-S6 signal (less pathway suppression)
Conditions: 24 h
Description: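 GPCR-targeted compound library (MedChemExpress HY-L006) tested on MDA-MB-468 PTEN-null TNBC cells in 384-well plates at 0.1, 1 or 10 uM, combined with vehicle, GDC0941 450 nM or lapatinib 1 uM, for 24 h. Phospho-S6 (S240/244) immunofluorescence normalised to DAPI and expressed as a per-plate z-score; values are the mean of biological triplicates.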

Compound: COc1ccc(CNC(=O)c2cc(-c3cncc(C)c3)ncc2-c2nccs2)nc1OC (compound 10 µM)
- phospho-S6 immunofluorescence (z-score) (co-treatment: GDC0941 450 nM): -0.61
- phospho-S6 immunofluorescence (z-score) (co-treatment: lapatinib 1 uM): -0.5
- phospho-S6 immunofluorescence (z-score) (co-treatment: vehicle): 0.26

Compound: CCc1cnc(N2CCC(c3nc(COc4ccc(-n5cnnn5)cc4)cs3)CC2)nc1 (compound 10 µM)
- phospho-S6 immunofluorescence (z-score) (co-treatment: GDC0941 450 nM): -3.23
- phospho-S6 immunofluorescence (z-score) (co-treatment: lapatinib 1 uM): -3.56
- phospho-S6 immunofluorescence (z-score) (co-treatment: vehicle): -6.72

Compound: CC(O)Cn1cnc2c1c(=O)n(C)c(=O)n2C (configuration not stated) [Proxyphylline] (compound 10 µM)
- phospho-S6 immunofluorescence (z-score) (co-treatment: GDC0941 450 nM): 0.64
- phospho-S6 immunofluorescence (z-score) (co-treatment: lapatinib 1 uM): 0.19
- phospho-S6 immunofluorescence (z-score) (co-treatment: vehicle): -0.72

Compound: CN1Cc2c(N)cccc2C(c2ccccc2)C1 (configuration not stated) [Nomifensine (maleate)] (compound 10 µM)
- phospho-S6 immunofluorescence (z-score) (co-treatment: GDC0941 450 nM): -0.09
- phospho-S6 immunofluorescence (z-score) (co-treatment: lapatinib 1 uM): -0.69
- phospho-S6 immunofluorescence (z-score) (co-treatment: vehicle): -0.17

Compound: O=c1ccn([C@@H]2O[C@H](COP(=O)(O)OP(=O)(O)OP(=O)(O)OP(=O)(O)OC[C@H]3O[C@@H](n4ccc(=O)[nH]c4=O)[C@H](O)[C@@H]3O)[C@@H](O)[C@H]2O)c(=O)[nH]1 [Diquafosol (tetrasodium)] (compound 10 µM)
- phospho-S6 immunofluorescence (z-score) (co-treatment: GDC0941 450 nM): 0.01
- phospho-S6 immunofluorescence (z-score) (co-treatment: lapatinib 1 uM): 0.71
- phospho-S6 immunofluorescence (z-score) (co-treatment: vehicle): -0.38

Compound: CCNC(=O)[C@@H]1CCCN1C(=O)[C@H](CCCNC(=N)N)NC(=O)[C@H](CC(C)C)NC(=O)[C@@H](COC(C)(C)C)NC(=O)[C@H](Cc1ccc(O)cc1)NC(=O)[C@H](CO)NC(=O)[C@H](Cc1c[nH]c2ccccc12)NC(=O)[C@H](Cc1cnc[nH]1)NC(=O)[C@@H]1CCC(=O)N1 [Buserelin (Acetate)] (compound 10 µM)
- phospho-S6 immunofluorescence (z-score) (co-treatment: GDC0941 450 nM): 0.78
- phospho-S6 immunofluorescence (z-score) (co-treatment: lapatinib 1 uM): 0.63
- phospho-S6 immunofluorescence (z-score) (co-treatment: vehicle): 0.53

Compound: OCCOCCN1CCN(Cc2cccc(Oc3ccccc3)c2)CC1 (compound 10 µM)
- phospho-S6 immunofluorescence (z-score) (co-treatment: GDC0941 450 nM): -0.36
- phospho-S6 immunofluorescence (z-score) (co-treatment: lapatinib 1 uM): 0.35
- phospho-S6 immunofluorescence (z-score) (co-treatment: vehicle): -1.04

Compound: c1ccc(CN(CC2=NCCN2)c2ccccc2)cc1 [Antazoline (hydrochloride)] (compound 10 µM)
- phospho-S6 immunofluorescence (z-score) (co-treatment: GDC0941 450 nM): 0.27
- phospho-S6 immunofluorescence (z-score) (co-treatment: lapatinib 1 uM): 0.23
- phospho-S6 immunofluorescence (z-score) (co-treatment: vehicle): 1.23

Compound: CC(ONC(=O)c1cc(C(F)(F)F)cc(C(F)(F)F)c1)C(=O)Nc1ccc(Cl)cc1 (configuration not stated) (compound 10 µM)
- phospho-S6 immunofluorescence (z-score) (co-treatment: GDC0941 450 nM): -3.03
- phospho-S6 immunofluorescence (z-score) (co-treatment: lapatinib 1 uM): -1.73
- phospho-S6 immunofluorescence (z-score) (co-treatment: vehicle): -2.5

Compound: O=C(Nc1cccc2c(=O)cc(-c3nnn[nH]3)oc12)c1ccc(OCCCCc2ccccc2)cc1 [Pranlukast] (compound 10 µM)
- phospho-S6 immunofluorescence (z-score) (co-treatment: GDC0941 450 nM): 0.87
- phospho-S6 immunofluorescence (z-score) (co-treatment: lapatinib 1 uM): 0.55
- phospho-S6 immunofluorescence (z-score) (co-treatment: vehicle): -0.36

Compound: Clc1ccc2nsnc2c1NC1=NCCN1 [Tizanidine (hydrochloride)] (compound 10 µM)
- phospho-S6 immunofluorescence (z-score) (co-treatment: GDC0941 450 nM): 1.42
- phospho-S6 immunofluorescence (z-score) (co-treatment: lapatinib 1 uM): -0.07
- phospho-S6 immunofluorescence (z-score) (co-treatment: vehicle): 0.54

Compound: CC1(C)O[C@@H]2C[C@H]3[C@@H]4CCC5=CC(=O)C=C[C@]5(C)[C@@]4(F)[C@@H](O)C[C@]3(C)[C@]2(C(=O)CO)O1 [Triamcinolone (acetonide)] (compound 10 µM)
- phospho-S6 immunofluorescence (z-score) (co-treatment: GDC0941 450 nM): -1.69
- phospho-S6 immunofluorescence (z-score) (co-treatment: lapatinib 1 uM): 1.39
- phospho-S6 immunofluorescence (z-score) (co-treatment: vehicle): -1.2

Compound: COC(=O)[C@H](c1ccccc1Cl)N1CCc2sccc2C1 [Clopidogrel (hydrogen sulfate)] (compound 10 µM)
- phospho-S6 immunofluorescence (z-score) (co-treatment: GDC0941 450 nM): 0.58
- phospho-S6 immunofluorescence (z-score) (co-treatment: lapatinib 1 uM): -1.03
- phospho-S6 immunofluorescence (z-score) (co-treatment: vehicle): -0.92

Compound: Clc1cccc(COc2cncc(N3CCNCC3)n2)c1 (compound 10 µM)
- phospho-S6 immunofluorescence (z-score) (co-treatment: GDC0941 450 nM): -1.03
- phospho-S6 immunofluorescence (z-score) (co-treatment: lapatinib 1 uM): -4.09
- phospho-S6 immunofluorescence (z-score) (co-treatment: vehicle): 0.21

Compound: C[C@@H](O)[C@@H]1NC(=O)[C@H](CCCCN)NC(=O)[C@@H](Cc2c[nH]c3ccccc23)NC(=O)[C@H](Cc2ccccc2)NC(=O)[C@@H](NC(=O)[C@H](N)Cc2ccccc2)CSSC[C@@H](C(=O)N[C@H](CO)[C@@H](C)O)NC1=O [Octreotide (acetate)] (compound 10 µM)
- phospho-S6 immunofluorescence (z-score) (co-treatment: GDC0941 450 nM): 0.59
- phospho-S6 immunofluorescence (z-score) (co-treatment: lapatinib 1 uM): 1.9
- phospho-S6 immunofluorescence (z-score) (co-treatment: vehicle): -0.73

Compound: CNc1nc(NCc2ccc(NS(C)(=O)=O)cc2Cl)cc(-c2ccccn2)n1 (compound 10 µM)
- phospho-S6 immunofluorescence (z-score) (co-treatment: GDC0941 450 nM): -3.45
- phospho-S6 immunofluorescence (z-score) (co-treatment: lapatinib 1 uM): -5.07
- phospho-S6 immunofluorescence (z-score) (co-treatment: vehicle): -4.83

Compound: CC(=O)OCC(=O)[C@@]12OC(C)(C)O[C@@H]1C[C@H]1[C@@H]3C[C@H](F)C4=CC(=O)C=C[C@]4(C)[C@@]3(F)[C@@H](O)C[C@@]12C [Fluocinonide] (compound 10 µM)
- phospho-S6 immunofluorescence (z-score) (co-treatment: GDC0941 450 nM): -0.28
- phospho-S6 immunofluorescence (z-score) (co-treatment: lapatinib 1 uM): 0.59
- phospho-S6 immunofluorescence (z-score) (co-treatment: vehicle): 0.62

Compound: CCCCCCCCOc1ccccc1C(=O)Nc1ccc(C(=O)OCC[N+](C)(CC)CC)cc1 [Otilonium (bromide)] (compound 10 µM)
- phospho-S6 immunofluorescence (z-score) (co-treatment: GDC0941 450 nM): -1.43
- phospho-S6 immunofluorescence (z-score) (co-treatment: lapatinib 1 uM): 2.8
- phospho-S6 immunofluorescence (z-score) (co-treatment: vehicle): 0.94

Compound: CCc1c(C)[nH]c2c1C(=O)C(CN1CCOCC1)CC2 (configuration not stated) [Molindone (hydrochloride)] (compound 10 µM)
- phospho-S6 immunofluorescence (z-score) (co-treatment: GDC0941 450 nM): -0.5
- phospho-S6 immunofluorescence (z-score) (co-treatment: lapatinib 1 uM): 0.28
- phospho-S6 immunofluorescence (z-score) (co-treatment: vehicle): 0.19

Compound: Cc1cc2c(cc1CC(=O)c1sccc1S(=O)(=O)Nc1onc(C)c1Cl)OCO2 [Sitaxsentan (sodium)] (compound 10 µM)
- phospho-S6 immunofluorescence (z-score) (co-treatment: GDC0941 450 nM): 0.35
- phospho-S6 immunofluorescence (z-score) (co-treatment: lapatinib 1 uM): 0.35
- phospho-S6 immunofluorescence (z-score) (co-treatment: vehicle): 0.45

Compound: CN1[C@@H]2CC[C@H]1C[C@@H](OC(=O)c1c[nH]c3ccccc13)C2 [Tropisetron (Hydrochloride)] (compound 10 µM)
- phospho-S6 immunofluorescence (z-score) (co-treatment: GDC0941 450 nM): 0.95
- phospho-S6 immunofluorescence (z-score) (co-treatment: lapatinib 1 uM): -0.2
- phospho-S6 immunofluorescence (z-score) (co-treatment: vehicle): -0.04

Compound: CC(=O)Nc1cccc2c1c(Sc1ccc(Cl)cc1)c(C)n2CC(=O)O (compound 10 µM)
- phospho-S6 immunofluorescence (z-score) (co-treatment: GDC0941 450 nM): 0.52
- phospho-S6 immunofluorescence (z-score) (co-treatment: lapatinib 1 uM): 0.08
- phospho-S6 immunofluorescence (z-score) (co-treatment: vehicle): -0.17

Compound: C(=C\c1ccccc1)/CN1CCN(C(c2ccccc2)c2ccccc2)CC1 [Cinnarizine] (compound 10 µM)
- phospho-S6 immunofluorescence (z-score) (co-treatment: GDC0941 450 nM): 0.86
- phospho-S6 immunofluorescence (z-score) (co-treatment: lapatinib 1 uM): 0.22
- phospho-S6 immunofluorescence (z-score) (co-treatment: vehicle): 1.3

Compound: OCCOCCN1CCN(C2=Nc3ccccc3Sc3ccccc32)CC1 [Quetiapine] (compound 10 µM)
- phospho-S6 immunofluorescence (z-score) (co-treatment: GDC0941 450 nM): 0.95
- phospho-S6 immunofluorescence (z-score) (co-treatment: lapatinib 1 uM): -0.32
- phospho-S6 immunofluorescence (z-score) (co-treatment: vehicle): 0.64
